This assay concerns thyroid hormone receptor (endogenous TRα and TRβ). The arrangement: species or system GH3-TRE-Luc (rat pituitary); GH3-TRE-Luc luciferase reporter, antagonist mode against 1 nM T3, loss of signal, qHTS. To be noted: read-out: Average AC50 (uM) GH3-TRE-Antag, antagonist mode, 1 nM T3, no GH3 cytotoxicity hit.
Regarding `CCCCCCCCCCCCCC(=O)O` [Tetradecanoic acid], the half-maximal activity concentration (AC50) came to 52.3 µM.

With `CCOC(=O)Oc1c(OC)cc(C(=O)O[C@@H]2C[C@@H]3CN4CCc5c([nH]c6cc(OC)ccc56)[C@H]4C[C@@H]3[C@H](C(=O)OC)[C@H]2OC)cc1OC` [Syrosingopine], the AC50 turned out to be 19 µM.

As to `COc1ccc(/C=C/C(=O)Nc2ccccc2C(=O)O)cc1OC` [Tranilast], the half-maximal activity concentration (AC50) was determined as 12.3 µM.

For `Cc1cc(C(C)(C)c2ccc(O)c(C)c2)ccc1O` [3,3'-Dimethylbisphenol A], the AC50 is 33.1 µM.

Regarding `O=C(O)Cc1ccccc1Nc1c(Cl)cccc1Cl` [Diclofenac sodium], the AC50 was greater than 50 µM.

Regarding `CCCCC(CC)COC(=O)c1ccc(N(C)C)cc1` (centres unmarked) [2-Ethylhexyl 4-(dimethylamino)benzoate], the AC50 turned out to be 47.2 µM.

For the molecule `c1ccc(C2(c3ccccc3)CC2C2=NCCN2)cc1` (centres unmarked) [Cifenline succinate], the AC50 is 35.8 µM.

For the molecule `O=C(NOC[C@H](O)CO)c1ccc(F)c(F)c1Nc1ccc(I)cc1F` [PD 0325901], the AC50 stood at 4.11 µM.

`ClC1C(Cl)C(Cl)C(Cl)C(Cl)C1Cl` (stereo not drawn) [alpha-1,2,3,4,5,6-Hexachlorocyclohexane]: the concentration at half-maximal activity (AC50) was found to be 26.5 µM.

As for `CC(C)Oc1ccc2c(=O)c(-c3ccccc3)coc2c1` [Ipriflavone], the AC50 came out at 25 µM.

For the molecule `CC(C)(c1ccc(O)cc1)c1ccc(O)cc1` [BPA, bisphenol A], the AC50 is 66.6 µM.

(Values after article PMC6792352, “Limited Chemical Structural Diversity Found to Modulate Thyroid Hormone Receptor in the Tox21 Chemical Library” (Environmental Health Perspectives, 2019).)
